Source: PubChem BioAssay (NCI)
The panel holds about 83,000 compounds, 20% with a hit somewhere; the sample as a whole holds those more often.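 For each line, cells grew in 96-well plates with the test compound present at a single concentration for 48 hours.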 Unmarked numbers belong to inactive results. The source made the active and inactive calls. The calls were made as follows: active = growth percent below 10; inactive = the rest.

Assays:
Experiment in all cases: NCI-60 one-dose screen, 48 h (100 = growth as untreated, 0 = no growth, -100 = all killed)
Details in all cases: 10 µM unless noted
T-47D breast = tested on: T-47D breast
BT-549 breast = tested on: BT-549 breast
MDA-MB-435 melanoma = tested on: MDA-MB-435 melanoma
SW-620 colon = tested on: SW-620 colon
MCF7 breast = tested on: MCF7 breast
HCT-116 colon = tested on: HCT-116 colon
HCC-2998 colon = tested on: HCC-2998 colon
KM12 colon = tested on: KM12 colon

Compound	growth (T-47D breast)	growth (BT-549 breast)	growth (MDA-MB-435 melanoma)	growth (SW-620 colon)	growth (MCF7 breast)	growth (HCT-116 colon)	growth (HCC-2998 colon)	growth (KM12 colon)
CCOC(=O)c1ccc[nH]1	93.3%	77.5%	105%	113%	92.6%	94.5%	88.1%	108%
O=C(NCCNC(c1ccccc1)C(NCCNC(=O)c1ccccc1)c1ccccc1)c1ccccc1 (configuration not stated)	97.8%	96.4%	114%	57.8%	70.7%	53.8%	105%	100%
O=C1/C(=C/c2cccc(Br)c2)COc2ccc(O)cc21	19.6%	47.7%	25.1%	-21.2% (active)	6.98% (active)	6.67% (active)	86.2%	28%
Cc1ccc2cnc(N)c(C#Cc3cc(C(=O)Nc4ccc(CN5CCN(C)CC5)c(C(F)(F)F)c4)cnc3C)c2c1	66.8%	16.5%	-69.3% (active)	-77.3% (active)	-50.8% (active)	-83.9% (active)	54%	0.561% (active)
COc1cc(-c2cc(-c3ccc(Nc4nc(Nc5ccc(Cl)cc5)nc(Nc5ccc(Cl)cc5)n4)cc3)no2)cc(OC)c1OC	45.9%	88.6%	71.5%	89.1%	49.4%	66.2%	61.3%	83.8%
Cc1ccc(OCCOCCOCCOc2ccc(C)n(O)c2=S)c(=S)n1O	14%	50.4%	56.3%	24.5%	20.3%	9.46% (active)	57.9%	30.8%
Cc1ccc(S(=O)(=O)c2nc(-c3ccccc3)oc2SCC(N)=O)cc1	76.3%	106%	105%	104%	96%	85.7%	105%	97.9%
Oc1c(CN2CCC(N3CCOCC3)CC2)cc(Cc2cc(CN3CCC(N4CCOCC4)CC3)c(O)c3ncccc23)c2cccnc12	21.5%	33.5%	20.3%	28.2%	5.06% (active)	11.5%	0.162% (active)	17.1%
CNCCCNc1nc2ccccc2c2c(=O)c3cc(Cl)ccc3sc12	48.5%	92.4%	-18.5% (active)	-87% (active)	-77.3% (active)	-92.1% (active)	-89.8% (active)	-24.6% (active)
C=C(C)[C@@H]1CC[C@]2(C(=O)Nc3ccccn3)CC[C@]3(C)[C@H](CC[C@@H]4[C@@]5(C)CCCNC(C)(C)[C@@H]5CC[C@]43C)[C@@H]12	25.9%	25.7%	2.12% (active)	-31.7% (active)	8.22% (active)	-43.4% (active)	5.09% (active)	10.6%
COC(=O)/C=C1/SC(=NCc2ccccc2)N(CCc2c[nH]c3ccccc23)C1=O	53.5%	66.9%	72.3%	72%	48.4%	53.6%	99.8%	70.4%
COCCn1cc(-c2csc(-c3c[nH]c4ccc(F)cc34)n2)c2cccnc21	2.36% (active)	7.07% (active)	5.02% (active)	18.8%	11.8%	22.2%	27.6%	8.29% (active)
O=C(/C=C/C12c3ccccc3C(c3ccccc31)C1C(=O)NC(=O)C12)c1ccco1 (configuration not stated)	18.6%	19.3%	0.633% (active)	27.4%	12.8%	7.57% (active)	103%	12.9%
CCCCCCCCCCCCCCCCCCOc1ccccc1CC(=O)NCC[N+](C)(C)C	73.2%	57.6%	73.1%	45.1%	57.6%	45.2%	29.9%	-27% (active)
CS(=O)(=O)Nc1cc(-c2ccc3ncnc(Nc4ccc(F)c(Cl)c4)c3c2)ccc1Cl	12.2%	49.4%	58.2%	75.4%	23.9%	59.5%	79.9%	52.7%
O=C(/C=C/c1cccc(Oc2ccccc2)c1)c1ccc(Nc2nc(Nc3ccc(F)cc3)nc(Nc3ccc(Cl)cc3)n2)cc1	95.4%	104%	112%	104%	89.6%	95.1%	67.1%	105%
COc1ccc(C(=O)Nc2ncc(Cc3ccc(Cl)cc3)s2)cc1	25.9%	17.8%	2.35% (active)	25.7%	8.72% (active)	3.61% (active)	6.76% (active)	5.8% (active)
CC1(C)CC(=O)C2=C(C1)C(c1ccc(Cl)cc1)n1ncc(C#N)c1N2 (configuration not stated)	85.8%	103%	103%	99.3%	95.4%	98.4%	107%	110%
COc1cc2c(c(OC)c1OC)C(=O)CC(c1cccc(C(=O)Nc3ccc(C#N)cc3)c1)O2 (configuration not stated)	9.48% (active)	33%	63%	97.8%	48.7%	56.2%	98.2%	79.1%
CCOc1ncc([N+](=O)[O-])c(OCC)n1	106%	105%	124%	111%	93.8%	105%	99.4%	117%
Cc1cc(O)c(=O)cc2c1C[C@H]1CC(C)(C)/C=C/C[C@]3(C)Oc4cc(=O)c(O)cc(C)c4C[C@H]3C[C@H](O)[C@@]1(C)O2	2.08% (active)	1.38% (active)	18.1%	13.8%	2.97% (active)	8.37% (active)	32.4%	16.1%
O=c1cc(C(F)(F)F)c2cc(-c3cc4ccccc4c(=O)o3)c(O)cc2o1	49.4%	63.6%	72.8%	86.1%	77.4%	71.7%	92.8%	76.5%
Cc1cccc(NC(=O)N/C(N)=N/c2nc3ccccc3s2)c1	35.5%	57.2%	2.83% (active)	34.3%	21.9%	23.8%	56.4%	25.1%
CC1=C(Cl)C(=O)c2cc(C)ccc2C1=O	96.9%	97.9%	105%	105%	91.2%	106%	104%	102%
Cc1nc(N/N=C/c2cn(-c3ccccc3)nc2-c2cc3ccccc3oc2=O)sc1N=Nc1ccccc1	83.2%	78.3%	3.67% (active)	78.8%	68.3%	87.4%	104%	63.7%
Cc1c(O)cc(-c2cnc(N/N=C/c3ccccc3)s2)c(O)c1C	29.7%	72.8%	95.5%	113%	72.3%	96.2%	131%	90.7%
CC/C(=C(/c1ccc(O)cc1)c1ccc(OCCN2CCCCC2)cc1)c1ccc(OC)cc1	43.4%	79.2%	13.2%	73.5%	11.5%	27.9%	87.2%	52.4%
Cc1ccccc1N1CCN(C(=S)c2ccccc2)CC1	89.1%	88.5%	103%	98.3%	88.2%	91.9%	75.3%	112%
Cc1ccc(S(=O)(=O)OC[C@]23CCC(C)(C)C[C@H]2C2=CC[C@@H]4[C@@]5(C)CCCNC(C)(C)[C@@H]5CC[C@@]4(C)[C@]2(C)CC3)cc1	1.19% (active)	88.2%	31%	-71.3% (active)	23.8%	-83% (active)	-12.3% (active)	-1.94% (active)
